Screening results deposited in PubChem by National Center for Advancing Translational Sciences (NCATS).
AMA1 RON2 block: AMA1-RON2 (P. falciparum) interaction inhibition; AlphaScreen AMA1-biotinylated RON2 peptide binding; Potency, µM (series often up to 58.2 µM), for inactives: at the top dose activity change, negative = inhibition, most hits filed as inhibitors; actives 0.2% (n = 360,000); AID 720542;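 note: 0% = vehicle wells and -100% = peptide control; nearly all actives have a fitted effect of over 45% in size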
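AMA1 (3D7) with his tag at 25 nM final met compounds first, then biotinylated RON2 peptide at 25 nM; detection used donor plus acceptor beads, 10 µg/mL apiece, read by AlphaScreen after 30 min at room temperature.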
Pf growth 48h: P. falciparum growth inhibition at 48 hours (one generation); P. falciparum luciferase growth in erythrocytes, 48 h; Potency, µM (series often up to 28.7 µM), for inactives: at the highest dose activity change, negative = inhibition, usual class: inhibitors; actives 5.9% (n = 310,000)
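Here the parasites carry a stable luciferase gene and grow inside erythrocytes in Albumax-based RPMI medium with compound for one erythrocytic cycle. Activity is scored as loss of luminescent signal.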
HCV inh: HCV inhibition. actives 3.4% (n = 340,000). Potency, µM (highest dose often 41.8 µM), for inactives: top-dose activity change, negative = inhibition, usual class: inhibitors. Huh7.5.1 HCVcc-Cre infection, luciferase reporter, 44 h
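Infectious HCV cell culture screen: compound-treated cells (1,000/well, pre-plated 4 h) are infected with HCVcc-Cre at roughly 0.5 moi and grown 44 h. Infection is quantified by luciferase signal after 15 min substrate incubation at room temperature.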
Pf growth 96h: P. falciparum growth inhibition at 96 hours | P. falciparum luciferase reporter growth, 96 h | Potency, µM (titrated, usually from 28.7 µM), for inactives: at the top dose activity change, negative = inhibition, hits mostly inhibitors | actives 6.9% (n = 320,000)
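Parasite growth measured via integrated firefly luciferase reporter in P. falciparum. Infected erythrocytes at 2% hematocrit, 0.05% parasitemia final were treated 96 hours at 37 C under 5% CO2, and luminescence was read.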
An asterisk follows results filed as active; u = inconclusive; x = no result shown; [ ] = remark or other dose. Sampled rows, rich in hits. Any-hit rate of the full collection: about 11%. Calls come from the whole dose curve; as a rule, active = well fitted curve in the direction sought with a large enough effect; inconclusive = small, poorly fitted or top-dose-only effect, or another doubt; inactive = no such curve, though single readings can be large; an effect the other way counts as inactive or inconclusive. Unless noted, % is set by controls: 0 for no effect and ±100 for the full control effect; potency is the fitted concentration of half-maximal effect.

SMILES | AMA1 RON2 block | Pf growth 48h | HCV inh | Pf growth 96h
COC(=O)CCCC1=CC2=CC(=O)C(C)(OC(=O)c3cccs3)C(=O)C2=CN1Cc1ccc2c(c1)OCO2 (stereo not given) | -19.0% | 13.1µM* | 1.1% | u
COc1cccc(C(=O)NCCS(=O)(=O)N2CCN(c3ccccc3)CC2)c1OC | 0.3% | x | x | x
COc1ccc(OC)c(NC(=O)C2CCCN(S(C)(=O)=O)C2)c1 (stereo not given) | -1.6% | 13.3% | -1.2% | u
CCCCN(C(=O)c1cc(-c2ccc(F)cc2)nc2ccccc12)c1c(N)n(CCCC)c(=O)[nH]c1=O | 7.6% | u | u | 7.38µM*
COc1ccc(CC(=O)NCC2CCCN(Cc3ccc(OC)cc3F)C2)cc1 (stereo not given) | 0.2% | -1.2% | -2.1% | 9.28µM*
COc1ccc(CC(=O)N/N=C\c2cc(Br)c(O)c(Br)c2)cc1 | 29.0% | 7.3% | 0.3% | u
O=C(COC(=O)c1cc([N+](=O)[O-])ccc1N1CCOCC1)c1ccccc1Cl | -8.8% | 14.5% | u | 15.8%
Cc1ccc(N(CC(=O)NCC2CCCO2)S(=O)(=O)c2ccccc2)c(C)c1 (stereo not given) | 22.2% | 13.6% | 26.0% | 31.8%
COc1ccc(CCN2C(=O)c3[nH]nc(-c4ccccc4O)c3C2c2cccc(Cl)c2)cc1 (stereo not given) | 102.3% | 3.29µM* | u | 1.85µM*
O=C(CSc1nc2ccccc2c(=O)n1-c1ccccc1Cl)NC1CCS(=O)(=O)C1 (stereo not given) | -0.5% | u | 7.0% | 10.4µM*
Cc1ccc(C)c(OCC(O)CNC2CCCC2)c1 (stereo not given) | 9.5% | u | -2.0% | u
CCC(C)NC(=O)c1cn(C)c(=O)c2cc(OC)c(OC)cc12 (stereo not given) | 1.1% | -0.4% | u | 9.28µM*
COc1ccc(NC(=O)Cn2c(CCC(=O)O)ccc2-c2ccccc2)cc1 | -11.0% | 7.1% | 2.9% | 78.3%
CCC(C(=O)NC1CCCC1)N(C(=O)Cn1nnc(-c2ccc(C)o2)n1)C(C)(C)C (stereo not given) | -1.1% | u | 5.4% | 2.33µM*
C=C(C)C1CC=C(C)/C(=N\NC(=S)Nc2ccc(C)cc2)C1 (stereo not given) | -7.9% | 14.7µM* | u | 10.4µM*
O=C(O)CCCn1cc(NC(=O)COc2cc(F)ccc2[N+](=O)[O-])cn1 | -2.8% | u | 19.4% | u
CCOC(=O)C1(CCCc2ccccc2)CCN(C(=O)C(C)n2cncn2)CC1 (stereo not given) | 11.2% | u | 9.8% | -1.6%
O=C(Nc1ccc(C(=O)N2CCOCC2)cc1)c1ccccc1Cl | 4.2% | x | x | x
CCCOc1ccc(-c2c(C(=O)N/N=C(\C)c3cccs3)nnn2-c2nonc2N)cc1 | 16.0% | 2.1% | -5.0% | u
CCOc1ccc2nc(N3CCCC(C(=O)NCCCN4C(C)CCCC4C)C3)sc2c1 (stereo not given) | -0.2% | -19.3% | 2.51µM* | u
COc1ccc(N2CCN(CCNC(=O)Nc3ccc(C)cc3Cl)CC2)cc1 | -3.3% | 1.4% | -24.5% | 2.33µM*
COc1ccc(OC)c(NC(=O)Nc2ccccc2C)c1 | -7.1% | 11.1% | u | -0.6%
C=CCNc1nnc(Cc2ccc(C(C)C)cc2)c(=O)[nH]1 | -5.0% | u | 6.0% | u
Cc1ccsc1C(=O)C1CCCN(Cc2cn(C)nc2C)C1 (stereo not given) | 1.8% | 0.5% | 5.6% | 14.4%
O=C(NCc1ccccc1)c1nc2c(nnn2Cc2cccc(Cl)c2)c(=O)[nH]1 | 21.4% | -17.8% | 21.7% | 2.94µM*
SMILES | AMA1 RON2 block | Pf growth 48h | HCV inh | Pf growth 96h
CCOC(=O)CN(C(=O)Cn1nnc(-c2ccc(OC)cc2)n1)C(C(=O)NC1CCCC1)c1ccc(F)cc1 (stereo not given) | -1.6% | 13.1µM* | u | 14.7µM*
CCC(CC)CN1C(N(C)C)=NC[C@@H]1CC(C)C | 0.0% | u | 20.1% | 8.28µM*
COc1ccccc1CNC(=O)Cn1c(=O)c2cccn2c2cccnc21 | 17.6% | -20.3% | -2.2% | -12.7%
Cc1cccnc1-n1c(CCN2C(=O)c3ccccc3C2=O)nc2ccccc2c1=O | 18.0% | u | 25.4% | 3.29µM*
O=C(NCC1CCCO1)C(c1ccncc1)N(Cc1cccs1)C(=O)Cn1nnc(-c2ccc(F)cc2)n1 (stereo not given) | -1.6% | 0.8% | -20.6% | u
COc1ccc(/C=C/C(=O)Nc2ccc(NC(C)=O)cc2)cc1S(=O)(=O)N1CCOCC1 | -7.8% | u | -16.5% | u
COc1ccccc1-n1cc(-c2ccccc2)[nH]c1=S | 80.2% | u | -14.5% | 16.3%
Cc1ccc(S(=O)(=O)N2CCN(C(=O)COC(=O)c3cnc(C)cn3)CC2)c(C)c1 | 0.8% | 18.0% | 11.0%[8.37 µM] | 0.3%
Cc1cc2oc(=O)cc(CN3CCC(C)CC3)c2c(C)c1Cl | 10.2% | -5.4% | 2.0% | -7.1%
Cc1ccc(-c2nn(-c3ccccc3)cc2/C=N/NC(=O)c2ccc(Br)o2)cc1 | 12.6% | u | -11.0% | u
COc1ccc(N2CCN(CCCNC(=O)c3cc4sccc4n3C)CC2)cc1 | u | -13.1% | 12.6µM* | x
Cc1ccc(C)c(OCC(O)CN2CCC(Cc3ccccc3)CC2)c1 (stereo not given) | -7.3% | 7.38µM* | 10.9% | u
COC(=O)C1=C(c2ccc(F)cc2F)C[C@@H]2CC[C@H]1N2C(=O)NCCO | 2.2% | 22.5% | 16.2% | 36.7%
Clc1ccc(/C=C/c2ncc[nH]2)c(Cl)c1 | -10.3% | u | -6.8% | u
CN1CC(c2ccccc2)C2(SC(=S)N(Cc3ccco3)C2=O)C12C(=O)Nc1ccccc12 (stereo not given) | -23.5% | 11.7µM* | 7.08µM* | x
Cc1ccc(NC(=O)c2c(-c3c(F)cccc3Cl)noc2C)cc1F | -5.3% | 9.28µM* | u | u
CC[C@]1(O)CC2CN(CCc3c([nH]c4ccccc34)[C@@](C(=O)OC)(c3cc4c(cc3OC)N(C)[C@H]3[C@@](O)(C(=O)OC)[C@H](OC(C)=O)[C@]5(CC)C=CCN6CC[C@]43[C@@H]65)C2)C1 (stereo not given in full) | x | 0.477µM* | x | 0.849µM*
CCOc1ccc(CCNC(=O)c2cccc(-n3cnnn3)c2)cc1OCC | -6.0%[11.6 µM] | u | u | u
COc1ccc(OC)c(NC(=O)Cn2cccc2)c1 | -16.3% | -2.6% | u | -17.7%
O=c1cc(C(F)(F)F)nc(-c2ccccc2)[nH]1 | -2.6% | 16.7% | 11.7% | 37.0%
CN(Cc1ccccc1)C(=O)c1cccc(NC(=O)Cc2ccc(NC(=O)C3CCN(S(=O)(=O)c4cccc([N+](=O)[O-])c4)CC3)cc2)c1 | -5.5% | x | 8.91µM* | x
COc1cc2c(oc(=O)c3cc(C)cc(OC)c32)c2c(C3OC(C)C(O)C(C)(O)C3O)ccc(O)c12 (stereo not given) | -2.7% | x | u | x
COC(=O)[C@H](CCSC)NS(=O)(=O)c1ccccc1Br | -3.1% | -2.0% | -9.5% | -10.3%
OCCCNc1nc(-c2ccccc2)c2cc(Br)ccc2n1 | 0.0% | -9.0% | -2.4% | 1.65µM*
Cc1cccc(N2CCN(S(=O)(=O)c3cc(-c4cc(C)no4)ccc3C)CC2C)c1 (stereo not given) | -8.8% | u | 3.98µM* | 47.3%
COc1ccc(CCNC(=O)c2ccc3c(c2)N(Cc2ccc(C)cc2)CCS3)cc1OC | -8.8% | 10.4µM* | 8.91µM* | -20.6%
COC(=O)c1c(-c2ccc(C)cc2)csc1NC(=S)NC(=O)c1cc(OC)cc(OC)c1 | 2.1% | u | 24.5% | 8.28µM*
O=S(=O)(c1c(Cl)cc(Br)cc1Cl)N1CCN(C(=S)NC2CC2)CC1 | 16.5% | x | 25.1µM* | x
CN(Cc1c(F)cccc1Cl)C(=O)CNC(=O)c1sc2ccccc2c1Cl | 0.0% | -6.6% | u | -2.4%
